TDP1 cell CPT = DT40-hTDP1 cell growth loss with CPT; 420,000 compounds, 12% hits; Potency, µM (highest dose often 46.2 µM), without a hit: at the top dose activity change, negative = growth inhibition, most hits filed as inhibitors; AID 686979; chicken DT40 Tdp1-/-;hTDP1 cells + 20 nM CPT, ATP luminescence, 48 h; also: potency is read from the fitted curve at half-maximal effect; nearly all actives have a fitted effect of over 55% in size
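Cell growth measured by CellTiter-Glo luminescence after a minimum 48 h, 37 C compound exposure with 20 nM CPT in Tdp1-knockout DT40 cells stably expressing hTDP1, seeded 400/well; qHTS titration format.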
ALOX12 inh = ALOX12 (human) lipoxygenase inhibition | P18054 | purified 12hLO, xylenol orange hydroperoxide absorbance | Potency, µM (titrated, usually from 108 µM), inactives show top-dose activity change, negative = inhibition, usual class: inhibitors | 580,000 compounds, 1.1% hits | AID 1671190; also: potency is read from the fitted curve at half-maximal effect
Target sequence (P18054 whole entry, looked up): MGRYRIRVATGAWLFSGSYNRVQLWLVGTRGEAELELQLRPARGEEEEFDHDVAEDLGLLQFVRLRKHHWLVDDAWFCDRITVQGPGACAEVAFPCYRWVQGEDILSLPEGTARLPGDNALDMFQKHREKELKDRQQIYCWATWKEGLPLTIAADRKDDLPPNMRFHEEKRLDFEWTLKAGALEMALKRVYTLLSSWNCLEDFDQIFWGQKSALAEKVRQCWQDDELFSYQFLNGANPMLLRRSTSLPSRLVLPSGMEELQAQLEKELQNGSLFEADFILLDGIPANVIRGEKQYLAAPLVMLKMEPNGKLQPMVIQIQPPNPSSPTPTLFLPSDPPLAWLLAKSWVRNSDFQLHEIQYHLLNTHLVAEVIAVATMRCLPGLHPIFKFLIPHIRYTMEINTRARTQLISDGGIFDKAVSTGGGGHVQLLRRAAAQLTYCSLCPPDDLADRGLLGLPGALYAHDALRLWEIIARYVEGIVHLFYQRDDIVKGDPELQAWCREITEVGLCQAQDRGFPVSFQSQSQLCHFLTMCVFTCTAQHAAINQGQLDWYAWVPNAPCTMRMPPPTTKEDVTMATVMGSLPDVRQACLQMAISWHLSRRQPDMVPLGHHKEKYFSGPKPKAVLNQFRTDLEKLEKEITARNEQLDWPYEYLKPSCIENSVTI
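Hydroperoxide product was detected by ferrous iron/xylenol orange as the 573 to 405 nm absorbance ratio. Arachidonic acid at 40 uM (final) was turned over for 30 min at room temperature by 150 nM human 12hLO, pH 7.0 Hepes buffer, after 15 min compound preincubation.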
IL1B secr inh = inhibitors of inflammasome signaling (IL-1 beta secretion); THP-1 LPS/ATP IL-1B secretion, AlphaLISA, 16 h; hits give low values; activity change, % at 57.5 µM; 360,000 compounds, 4.7% hits; in the data active = activity change below about -50%; inconclusive = mostly about -30% to -49%
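THP-1 cells pretreated 1 hr with compounds (up to 57.5 uM final), then stimulated with LPS (250 ng/mL final) plus ATP (1.25 mM final); secreted IL-1B measured by AlphaLISA after 16 hr, decreased signal indicating inhibition.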
HT1080 IDH1KD tx = toxicity to HT-1080 IDH1 knockdown cells (counter line) | 360,000 compounds, 2% hits | Potency, µM (series often up to 46.1 µM), for the others: at the highest dose activity, negative = toxicity, hits mostly cytotoxic | AID 686971 | HT-1080 IDH1 knockdown viability, ATP luminescence, 48 h;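 also: potency is read from the fitted curve at half-maximal effect; 0% = DMSO wells and -100% = cell-free medium wells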
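Viability of IDH1-knockdown HT-1080 fibrosarcoma cells was assessed by CellTiter-Glo after 48 h at 37 °C with titrated compound; concentration-effect curves were classified by fit quality and response size.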
TDP1 cell noCPT = qHTS for Inhibitors of human tyrosyl-DNA phosphodiesterase 1 (TDP1): qHTS in cells in absence of CPT; 420,000 compounds, 15% hits; Potency, µM (doses to about 46.2 µM), without a hit: at the highest dose activity change, negative = growth inhibition, actives largely listed as inhibitors; DT40 Tdp1-/- hTDP1 cells, no CPT, ATP luminescence, 48 h; also: potency is read from the fitted curve at half-maximal effect; nearly all actives have a fitted effect of over 55% in size
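Cells were dispensed at 400 per well, compounds added by pin tool, plates incubated ≥48 hr at 37 °C, then CellTiter-Glo added for 30 min at room temperature before luminescence reading. Line: DT40 Tdp1-/- complemented with hTDP1; camptothecin omitted.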
HT1080NT lethal = kills 2HG-producing HT-1080-NT fibrosarcoma cells; Potency, µM (series often up to 46.1 µM), without a hit: top-dose activity, negative = less viability, usual class: cytotoxic; 360,000 compounds, 1.6% hits; HT-1080-NT fibrosarcoma viability, CellTiter-Glo ATP luminescence, 48 h;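 also: NT is the 2HG producing partner of a matched IDH1 knockdown line; potency is read from the fitted curve at half-maximal effect; 0% = DMSO-treated cells and -100% = media-only wells without cells; nearly all actives have a fitted effect of over 55% in size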
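HT-1080-NT fibrosarcoma cells (2HG-overproducing), 750 cells/well in RPMI with 5% FBS, dosed after 2 h and incubated 48 h at 37C. CellTiter-Glo luminescence normalized to DMSO and no-cell wells; concentration-response curves fitted and classed.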
* = called active by the depositor; ? = inconclusive; nt = not tested or not shown; [ ] = remark or other dose. The sample as a whole holds a higher share of hits than the screen did. Unless noted, calls follow the shape of the dose curve; as a rule, active = well fitted curve in the direction sought with a large enough effect; inconclusive = small, poorly fitted or top-dose-only effect, or another doubt; inactive = no such curve, though single readings can be large; an effect the other way counts as inactive or inconclusive. Unless noted, % is scaled to controls: 0 for no effect and ±100 for the full control effect.

SMILES	TDP1 cell CPT	ALOX12 inh	IL1B secr inh	HT1080 IDH1KD tx	TDP1 cell noCPT	HT1080NT lethal
CS/C(=N\S(=O)(=O)c1ccc(Cl)cc1)c1ccccc1	-12%	-10%	10	0%	-23%	5%
Cc1nnc(SCc2c(C(=O)NC(C)c3ccccn3)oc3ccccc23)s1 (stereo unspecified)	nt	3%	nt	nt	nt	nt
O=C(COC(=O)c1cc2ccccc2oc1=O)NCC1CCCCC1	nt	9%	nt	nt	nt	nt
CC(C(=O)NCc1cc(F)cc(F)c1)C1CCOCC1 (stereo unspecified)	nt	42%	nt	nt	nt	nt
COc1ccccc1CC(=O)N1CCN(c2ccc([N+](=O)[O-])cc2)CC1	15µM*	0%	?	-8%	9.2µM*	-11%
COc1ccccc1CN(C)C(=O)c1coc(COc2cccc(F)c2F)n1	nt	29%	nt	nt	nt	nt
Cc1ccccc1CNC(=O)Cn1cc2c(n1)-c1c(oc(C(=O)N3CCCC3)c1C)CC2	?	0%	nt	nt	?	nt
NS(=O)(=O)c1ccc(N/N=C/c2ccc(O)cc2O)c([N+](=O)[O-])c1	?	-2%	-11	-9%	?	-5%
Cc1ccc(C(=O)NCCSc2ccc(Cl)cc2)cc1S(=O)(=O)Nc1ccccc1	?	2%[57.4 µM]	-93*	?	?	?
CCN1CCc2c(sc(-n3cccc3)c2C(C)NC(=O)Nc2ccc(C(=O)OC)cc2)C1 (stereo unspecified)	18µM*	-60%	nt	nt	18µM*	nt
CCn1c(CCCOc2ccc(Cl)cc2Cl)nnc1SCC(=O)Nc1cc(F)ccc1C	?	20%	-59*	?	?	?
COC(=O)c1ccc(Cl)cc1NC(=O)N1CCC(CN2CCC(C)CC2)CC1	?	-26%	nt	nt	?	nt
Cc1cc(C)c(NC(=O)CN(C2CCCCC2)C2CCCCC2)c(C)c1	23µM*	-5%[57.4 µM]	-4	4%	16µM*	4%
COCC(=O)NC1CCN(c2nc3ncccc3o2)CC1	nt	20%[176 µM]	nt	nt	nt	nt
COc1cc(OC)c(-c2nnc(-c3ccc(OC)c(OC)c3OC)o2)cc1OC	14µM*	-9%	-29	-14%	13µM*	-15%
COc1cc(F)cc(-c2cnc3[nH]cc(CC(=O)N4CCOCC4)c3c2)c1	nt	-5%[176 µM]	nt	nt	nt	nt
O=C(C1C2C(=O)N(C3CCCCCC3)C[C@@]23C=C[C@@H]1O3)N1C[C@@H]2[C@H](C1)[C@H]1CC[C@@H]2O1 (stereo partly specified)	nt	10%	nt	nt	nt	nt
COc1ccccc1N1CCN(C(=O)c2cnn(C(C)(C)C)c2C2CCN(C(=O)OC(C)(C)C)CC2)CC1	16µM*	3%	nt	nt	-85%	nt
COC(=O)Cn1c(=NC(=O)c2nc3ccccc3s2)sc2cc(S(N)(=O)=O)ccc21	?	-12%	-3	14%	?	6%
COc1ccccc1NC(=O)COc1ccccc1C(=O)c1cnn(-c2ccccc2)c1	21µM*	-9%	0	-11%	23µM*	-2%
O=C(CN1CCN(c2nc3ncccc3o2)CC1)c1cccc(Cl)c1	nt	9%	nt	nt	nt	nt
Cc1cccc(C(=O)OCc2cc(=O)n3nc(C4CC4)sc3n2)c1	-4%	0%	nt	nt	-8%	nt
CCOc1ccccc1Nc1nnc(-c2cc3cc(OC)ccc3oc2=O)s1	8.2µM*	-12%	nt	nt	7.3µM*	nt
O=C1c2cc(Cl)ccc2OC2(CCNCC2)C12CC(c1ccc(Cl)cc1)=NO2 (stereo unspecified)	18µM*	nt	?	-10%	18µM*	-8%
COc1cc(O)c(C(CCN2CCN(c3ccccc3)CC2)c2cc(OC)c(OC)c(OC)c2)c(OC)c1 (stereo unspecified)	21µM*	?	-7	-14%	23µM*	-8%
SMILES	TDP1 cell CPT	ALOX12 inh	IL1B secr inh	HT1080 IDH1KD tx	TDP1 cell noCPT	HT1080NT lethal
CC(=O)N1CCC[C@H]1C(=O)NCC1Cc2cc(-c3cccc(OC(F)(F)F)c3)ccc2O1 (stereo partly specified)	?	3%	nt	nt	16µM*	nt
COc1ccc(CNC(=O)[C@H]2CCC[C@H]2NC(=O)c2cnc(C)cn2)cc1	nt	36%	nt	nt	nt	nt
COc1ccc(C=Cc2cc(OC)c(OC)c(OC)c2)cc1O	nt	4%	nt	nt	nt	nt
COc1ccc(NS(=O)(=O)c2ccc(NS(=O)(=O)c3ccc(SC)cc3)cc2)c(OC)c1	-7%	-16%	10	-11%	-10%	-7%
Cc1ccc(N(CC(=O)Nc2ccc(OC(F)(F)F)cc2)S(=O)(=O)c2c(C)noc2C)cc1	21µM*	-9%	nt	nt	18µM*	nt
CC(C)(C)c1nnc(NC(=O)C2CCN(C(=O)c3ccccc3Cl)CC2)s1	nt	18%	nt	nt	nt	nt
COc1ccc(NC(=O)c2ccccc2NC(=O)CN2CCCCCC2)cc1	?	8%	-12	-1%	-26%	0%[9.24 µM]
CCOC(=O)N1CCN(C(=O)C[C@@H]2C[C@@]3(C(=O)OCC)CCC=C3N(Cc3ccc(Cl)cc3Cl)C2=O)CC1	18µM*	-26%	0	?	15µM*	-17%
O=C(NCc1ccco1)C(c1cccs1)N(C(=O)C1COc2ccccc2O1)c1cccc(O)c1 (stereo unspecified)	23µM*	?	-7	-19%	13µM*	-18%
CCN(CC)c1cc(C)c2cc(NC(=O)c3ccccc3OC)ccc2n1	?	0%	nt	?	16µM*	?
O=C1Cc2c(-c3cccc4ccccc34)n[nH]c2CN1Cc1ccccc1	nt	20%[176 µM]	nt	nt	nt	nt
CC[C@H]1CN(C(=O)Nc2cccc(C(F)(F)F)c2)CC[C@H]1CC(=O)N(C)CC#N	nt	0%[176 µM]	nt	nt	nt	nt
COc1ccc(/C=N/NC(=O)c2nc(-c3ccccc3)n(-c3ccccc3)n2)cc1	10%	-6%	-2	9%	3%	0%
O=C(NCCCc1nc2ccccc2n1Cc1ccc(Cl)cc1)C1CCCCC1	16µM*	-13%	nt	nt	21µM*	nt
COc1cc(C(=O)O)ccc1OCc1ccccc1	nt	13%	nt	nt	nt	nt
O=C(NNC(=S)Nc1ccc(Cl)c(Cl)c1)c1ccccn1	2.9µM*	?	101	?	1.5µM*	-19%
CSc1ccc(-c2ccc(C(=O)O)cc2)cc1	nt	3%[12.5 µM]	nt	nt	nt	nt
O=C(CCCN1C(=O)C(c2ccccc2)Oc2cccnc21)NCc1ccccc1F (stereo unspecified)	16µM*	9%	-22	0%	?	-1%
O=C(c1cc(COc2ccc(F)cc2Cl)on1)N1CC2C[C@@H]3CC1C[C@H](C2)C3	1.3µM*	0%	-16	0%	?	1%

Screening results (PubChem BioAssay)
